FLuc modulator = counter-screen for miR-21 project: firefly luciferase inhibitors or activators; actives 6.9% (n = 360,000); purified FLuc, Km substrates, luminescence inhibition; Potency, µM (top dose mostly 57.5 µM), for inactives: at the highest dose activity change, negative = inhibition, usual class: inhibitors; P08659;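 also: plate controls were vehicle for no effect and reference inhibitor for full effect; nearly all actives have a fitted effect of over 55% in size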
Target sequence (P08659 whole entry, looked up): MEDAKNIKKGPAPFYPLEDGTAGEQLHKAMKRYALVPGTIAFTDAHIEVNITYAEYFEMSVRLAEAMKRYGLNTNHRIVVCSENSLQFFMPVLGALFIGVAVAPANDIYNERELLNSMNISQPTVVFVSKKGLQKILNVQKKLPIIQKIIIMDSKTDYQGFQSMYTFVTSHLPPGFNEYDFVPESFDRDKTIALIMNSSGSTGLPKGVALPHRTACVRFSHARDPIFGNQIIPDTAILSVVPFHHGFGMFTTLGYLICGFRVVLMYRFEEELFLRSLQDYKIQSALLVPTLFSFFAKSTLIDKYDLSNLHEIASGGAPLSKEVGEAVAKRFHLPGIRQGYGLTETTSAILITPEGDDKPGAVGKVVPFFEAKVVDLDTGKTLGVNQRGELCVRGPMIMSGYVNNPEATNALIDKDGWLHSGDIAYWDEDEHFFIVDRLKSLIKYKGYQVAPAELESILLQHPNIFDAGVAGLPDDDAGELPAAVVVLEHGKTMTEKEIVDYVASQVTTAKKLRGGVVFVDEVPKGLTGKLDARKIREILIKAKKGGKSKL
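Biochemical qHTS of compounds, final roughly 60 µM downward over six points, against 10 nM purified firefly luciferase using Km concentrations of substrates (10 uM D-luciferin, 10 uM ATP) in Tris acetate pH 7.5 buffer; luminescence output.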
SMN2 splice enh = increases expression of the SMN2 splice variant. HEK293 SMN2-luciferase splicing reporter, luminescence, 30-36 h. Potency, µM (doses to about 46.1 µM), inactives show top-dose activity change, positive = activation, actives largely listed as activators. actives 2.8% (n = 210,000); also: % of control where 0% means no effect; nearly all actives have a fitted effect of over 55% in size
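HEK293 cells carry an SMN2 minigene-luciferase reporter in which exon 7 inclusion puts luciferase in frame. Cells were seeded at 2000 cells/well, attached for 10-12 hours, then exposed to compounds for 30-36 hours at 37C before ONE-Glo luminescence.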
Rab9 prom act = activators of Rab9 promoter | Huh7 Rab9 promoter-luciferase reporter, luminescence, 24 h | Potency, µM (highest dose often 9.22 µM), inactives show top-dose activation, negative = inhibition, hits mostly activators | actives 2.8% (n = 320,000) | AID 485297; also: % of control where 0% means no effect; nearly all actives have a fitted effect of over 60% in size
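Steps: seed 1500 Huh7 Rab9-luc cells per well, rest 2 h at 37 °C; add compound in DMSO; incubate 24 h; add luciferase reagent, 10 min ambient; read luminescence.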
p53 reactivation = restores transcriptional activity of mutant p53; H1299 p53-A138V BP100-luciferase reporter, luminescence, 24 h; Potency, µM (titrated, usually from 92.2 µM), for the others: top-dose activity change, positive = activation, actives largely listed as activators; actives 0.063% (n = 320,000); AID 504706; also: % of control where 0% means no effect; nearly all actives have a fitted effect of over 45% in size
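H1299 (p53-null), stable ts p53-A138V + BP100-Luc; 1000 cells/well, Opti-MEM/10% FBS; cpd 4 pt, 1:5; 24 h, 37 deg C, 5% CO2; detection reagent 10 min RT; luminescence.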
ELG1 genotox = inducers of genotoxicity in HEK293T ELG1-luciferase cells | actives 1.3% (n = 330,000) | HEK293T ELG1-luciferase reporter, luminescence, 16 h | Potency, µM (titrated, usually from 46 µM), inactives show at the top dose activity change, positive = activation, hits mostly activators; also: % of control where 0% means no effect; nearly all actives have a fitted effect of over 60% in size
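HEK293T cells expressing luciferase-tagged ELG1 were exposed to compound or DMSO vehicle for 16 hr at 37 °C and 5% CO2. Luciferase activity was then measured with ONE-Glo after 30 min at room temperature.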
NPC1 promoter act = NPC1 promoter activation; actives 2.4% (n = 320,000); Potency, µM (series often up to 9.22 µM), inactives show at the highest dose activation, actives largely listed as activators; AID 485313; Huh7 NPC1 promoter luciferase reporter, 24 h; also: % of control where 0% means no effect; nearly all actives have a fitted effect of over 60% in size
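Stable NPC1-promoter luciferase Huh7 line; cpd (DMSO) 24 h, 37 °C, 5% CO2; Amplite luciferase reagent 10 min RT; luminescence readout. qHTS format.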
Active calls of the source: *; [ ] = dose if it differs, or a comment. A selection: hits, their analogues and other compounds. The true share with any hit is near 7.4%. Calls follow the shape of the dose curve; as a rule, active = well fitted curve in the direction sought with a large enough effect; inconclusive = small, poorly fitted or top-dose-only effect, or another doubt; inactive = no such curve, though single readings can be large; an effect the other way counts as inactive or inconclusive. Potency is read from the fitted curve at half-maximal effect.

Results for COc1ccccc1NC(=O)COC(=O)C1C2CC3OC(=O)C1C3C2 (stereo not given) ?
FLuc modulator: 15µM*; Rab9 prom act: 5%; p53 reactivation: 9%; ELG1 genotox: -3%; NPC1 promoter act: 0%

Results for O=C(COC(=O)c1ccccc1[N+](=O)[O-])c1ccc2c(c1)OCO2 ?
FLuc modulator: 0.019µM*; Rab9 prom act: 0.32µM*; p53 reactivation: 11%; ELG1 genotox: inconclusive; NPC1 promoter act: 0.32µM*

Results for c1csc(-c2nnc(NC3CCCCC3)c3ccccc23)c1 ?
FLuc modulator: 12µM*; SMN2 splice enh: 3%; Rab9 prom act: -3%; p53 reactivation: 20%; ELG1 genotox: -1%; NPC1 promoter act: -2%

How did Cc1ccc(-c2nc3cc(NC(=O)c4cc5ccccc5o4)ccc3o2)cc1 do in these assays?
FLuc modulator: -10%; SMN2 splice enh: 9%

How did COc1ccc(C)cc1NC(=O)Nc1ccc(C(=O)N2CCCC2)cc1 do in these assays?
FLuc modulator: 13µM*; Rab9 prom act: 29%; p53 reactivation: 24%; ELG1 genotox: 18%; NPC1 promoter act: 23%

How did COc1ccc(C(=O)c2sc3nc4c(c(C(F)(F)F)c3c2N)CN(C(C)=O)CC4)cc1OC do in these assays?
FLuc modulator: -2%; SMN2 splice enh: -12%

Results for COC(=O)CCNC(=O)NC(CCC(C)C)c1c(-n2cccc2)sc2c1CCN(C)C2 (stereo not given) ?
FLuc modulator: 2%

What do the screens show for `CCOc1ccc2nc(N3CCCC(C(=O)NCCc4ccc(C)cc4)C3)sc2c1` (stereo not given)?
FLuc modulator: -18%; SMN2 splice enh: 13%

What do the screens show for `CCNC(=S)N/N=C/c1cn(Cc2ccc(F)cc2)c2ccccc12`?
FLuc modulator: 5%; SMN2 splice enh: -41%; Rab9 prom act: -1%; p53 reactivation: 2%; ELG1 genotox: 0%; NPC1 promoter act: 3%

Results for COc1ccc(OCCOC(=O)c2cccs2)cc1 ?
FLuc modulator: 17µM*; SMN2 splice enh: 0%; Rab9 prom act: -8%[1.84 µM]; p53 reactivation: 8%; ELG1 genotox: 23µM*; NPC1 promoter act: 1%

Results for COc1ccc(NC(=O)Cc2nnc(SCC(=O)Nc3nccs3)n2C)cc1 ?
FLuc modulator: 15µM*; Rab9 prom act: 4%; p53 reactivation: 10%; ELG1 genotox: 2%; NPC1 promoter act: 7%

What do the screens show for `Cc1ccc(/C(N)=N/OC(=O)c2cccs2)cc1`?
FLuc modulator: 1.9µM*; SMN2 splice enh: 26%[1.84 µM]; Rab9 prom act: 4.5µM*; p53 reactivation: inconclusive; ELG1 genotox: 15µM*; NPC1 promoter act: inconclusive

What do the screens show for `O=C(Oc1ccccc1F)c1ccc2c(=O)n3c(nc2c1)CCC3`?
FLuc modulator: 15µM*; Rab9 prom act: 2%; p53 reactivation: 8%; ELG1 genotox: 1%; NPC1 promoter act: -1%

Results for CC(C)c1nn2c(=O)cc(COC(=O)CNC(=O)c3ccccc3Cl)nc2s1 ?
FLuc modulator: -4%

What do the screens show for `Cc1ccc(Cc2cnc(NC(=O)C3CCCO3)s2)cc1` (stereo not given)?
FLuc modulator: 3µM*; SMN2 splice enh: 14µM*; Rab9 prom act: 1.3µM*; p53 reactivation: inconclusive; ELG1 genotox: inconclusive; NPC1 promoter act: 1.1µM*

How did COc1cccc(CC(=O)OCC(=O)N(C)CC(=O)Nc2ccc(Cl)c(C(F)(F)F)c2)c1 do in these assays?
FLuc modulator: 1%; Rab9 prom act: 0%; p53 reactivation: 1%; ELG1 genotox: 2%; NPC1 promoter act: 0%

Results for CCCc1cc(C(=O)Nc2cccnc2Cl)no1 ?
FLuc modulator: inconclusive; SMN2 splice enh: -14%; Rab9 prom act: 27%; p53 reactivation: 15%; ELG1 genotox: inconclusive; NPC1 promoter act: 1%

How did CCOc1cc(CNC(=O)Cn2c(=O)c3cccn3c3ccc(F)cc32)cc(OCC)c1OCC do in these assays?
FLuc modulator: -1%

What do the screens show for `COc1ccc(-c2ccc(SC)nn2)cc1`?
FLuc modulator: 1.5µM*; SMN2 splice enh: 1.8µM*; Rab9 prom act: 0.1µM*; p53 reactivation: 13%; ELG1 genotox: -8%; NPC1 promoter act: 0.5µM*

Results for Cc1cccc(C(=O)Nc2ccc(C(=O)N/N=C/c3ccc(C)o3)cc2)c1 ?
FLuc modulator: inconclusive; Rab9 prom act: -4%; p53 reactivation: -2%; ELG1 genotox: -12%; NPC1 promoter act: 1%

How did Cc1ccc(C(=O)n2cnc3ccccc32)cc1C do in these assays?
FLuc modulator: 12µM*; Rab9 prom act: 8%; p53 reactivation: -1%; ELG1 genotox: 0%; NPC1 promoter act: -2%

How did CCCSc1nc(N)nc(-c2cccs2)c1C#N do in these assays?
FLuc modulator: 21µM*; SMN2 splice enh: 17%; Rab9 prom act: 16%; p53 reactivation: 15%; ELG1 genotox: 14%; NPC1 promoter act: 3%

Results for CCNC(=O)NC(=O)COC(=O)CCCSc1nc2ccccc2s1 ?
FLuc modulator: 19µM*; SMN2 splice enh: 1%; Rab9 prom act: -8%; p53 reactivation: -11%; ELG1 genotox: 3%; NPC1 promoter act: -7%

How did Cc1cc(C)cc(OCC(=O)Nc2nc3c(s2)CC(C(C)(C)C)CC3)c1 (stereo not given) do in these assays?
FLuc modulator: 12µM*

What do the screens show for `O=C(/C=C/c1ccccc1)Nc1cccnc1Oc1ccccc1F`?
FLuc modulator: 4.8µM*; Rab9 prom act: inconclusive; p53 reactivation: 10%; ELG1 genotox: 9%; NPC1 promoter act: inconclusive

What do the screens show for `Cc1ccc(S(=O)(=O)N(C)c2ccc(OC(=O)c3cc(=O)[nH]c4ccccc34)cc2)cc1`?
p53 reactivation: 1%; ELG1 genotox: 0%

What do the screens show for `COc1cc(/C=N/NC(=O)c2cc(-c3cccs3)nc3ccccc23)ccc1O`?
FLuc modulator: 6.7µM*; Rab9 prom act: -1%; p53 reactivation: 0%; ELG1 genotox: -1%; NPC1 promoter act: -2%
